The supplement of paper PMC9135407
“And” between values parts separate entries of the source, which are not always exact repeats. Equal entries are not always repeated. Structures can show the parent of a compound that is named as a salt. In all, about 5,800 compounds went through this assay and about 620 (11%) showed activity. This excerpt belongs to a sample that is enriched for actives. A number with no mark means an inactive call.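 The calls were made as follows: active = score above a cut-off or among the top three wells of a plate; in these data no inactive exceeds 0.85.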

Test system: primary human hepatic stellate cells (donor 1)
Assay: scaled lipid accumulation score (0 = DMSO-like, 1 = nortriptyline-like); higher = stronger HSC inactivation (lipid re-accumulation), active = hit call of the paper
Conditions: 48 h
[1] = library stock concentration: 10 mM
[2] = library stock concentration: 1 mM
[3] = library stock concentration: 100 uM

## C=C(C)[C@H]1O[C@H]2CC[C@@]3(C)[C@@](O)(CC[C@H]4[C@@H]5OC(C)(C)[C@H]6C[C@@H]7C(=C)Cc8c(Cl)cc9[nH]c(c5c9c8[C@@]76O)[C@@]43C)[C@@]23O[C@H]3[C@H]1O [Penitrem A]
Library stock concentration: 7.9 mM
  scaled lipid accumulation score: ≤ -0.021

## O=c1[nH]c2ccccc2n1C1CCN(CCCC(c2ccc(F)cc2)c2ccc(F)cc2)CC1 [Pimozide] [listing 1 of 3 here]
[1]
  scaled lipid accumulation score: 1.21 (active)

## O=c1[nH]c2ccccc2n1C1CCN(CCCC(c2ccc(F)cc2)c2ccc(F)cc2)CC1 [Pimozide] [listing 2 of 3 here]
  scaled lipid accumulation score: 0.242
[1]
  scaled lipid accumulation score: 0.021

## O=c1[nH]c2ccccc2n1C1CCN(Cc2ccc(-c3[nH]c4cc5ncnc5cc4nc3-c3ccccc3)cc2)CC1 [Sigma A6730]
Library stock concentration: 80 uM
  scaled lipid accumulation score: ≤ 0
Library stock concentration: 400 uM
  scaled lipid accumulation score: ≤ 0
Library stock concentration: 2 mM
  scaled lipid accumulation score: 0.055
[1]
  scaled lipid accumulation score: 0.683

## O=c1[nH]c2ccccc2n1C1CCN(CCCC(c2ccc(F)cc2)c2ccc(F)cc2)CC1 [Pimozide] [listing 3 of 3 here]
[1]
  scaled lipid accumulation score: 1.15 (active)

## O=C(CCCN1CCC(n2c(=O)[nH]c3ccccc32)CC1)c1ccc(F)cc1 [Benperidol]
  scaled lipid accumulation score: 0.202

## O=c1[nH]c2ccccc2n1CCCN1CCC(n2c(=O)[nH]c3cc(Cl)ccc32)CC1 [Domperidone]
  scaled lipid accumulation score: 0.362
Library stock concentration: 3.33 mM
  scaled lipid accumulation score: 0.062
Library stock concentration: 4.7 mM
  scaled lipid accumulation score: 0.135 and 0.071

## c1cc(N2CCNCC2)c2cc[nH]c2c1 [4-(1-piperazinyl)-1H-Indole (hydrochloride)]
[2]
  scaled lipid accumulation score: ≤ 0

## CNCCCCCCN(C)N(O)N=O
[2]
  scaled lipid accumulation score: 0.005

## OC1CCCCC1N1CCC(c2ccccc2)CC1 (stereo not drawn) [Vesamicol hydrochloride]
Library stock concentration: 6.8 mM
  scaled lipid accumulation score: ≤ 0
[1]
  scaled lipid accumulation score: ≤ -0.027

## OC1CCCCC1N1CCC(c2ccccc2)CC1 (stereo not drawn)
[1]
  scaled lipid accumulation score: ≤ 0

## NC(=O)C[S@@+]([O-])C(c1ccccc1)c1ccccc1
[1]
  scaled lipid accumulation score: ≤ 0

## CCCCC[C@@H](/C=C/C=C\C/C=C\C/C=C\CCCC(=O)O)OO
[3]
  scaled lipid accumulation score: ≤ -0.01

## CCCCC/C=C\C/C=C\C/C=C\C/C=C\CCCC(=O)Nc1cccc(O)c1 [N-(3-hydroxyphenyl)-Arachidonoyl amide]
[2]
  scaled lipid accumulation score: 0.053

## CCN(CC)CCOC(=O)C(O)(c1ccccc1)c1ccccc1
[1]
  scaled lipid accumulation score: ≤ 0

## CCCCC/C=C\C/C=C\C/C=C\C/C=C\CCCC(=O)NCCF [Arachidonoyl-2'-Fluoroethylamide]
[2]
  scaled lipid accumulation score: ≤ 0

## CCCN1CCc2cccc3c2[C@H]1Cc1ccc(O)c(O)c1-3 [R(-)-Propylnorapomorphine hydrochloride]
[1]
  scaled lipid accumulation score: ≤ -0.038

## CCCCCCCCCC(=O)OC[C@H](COP(=O)([O-])OCC[N+](C)(C)C)OC(=O)CCCCCCCCC [1,2-Didecanoyl PC]
[2]
  scaled lipid accumulation score: ≤ 0

## S=C=Nc1cccc(C2(N3CCCCC3)CCCCC2)c1 [Metaphit]
[1]
  scaled lipid accumulation score: 0.949 (active)

## c1ccc2sc(C3(N4CCCCC4)CCCCC3)cc2c1 [BTCP hydrochloride]
[1]
  scaled lipid accumulation score: 0.74

## c1ccc2sc(C3(N4CCCCC4)CCCCC3)cc2c1 [BTCP maleate]
[1]
  scaled lipid accumulation score: 0.248

## COC(=O)[C@@H](N)CCCNC(=N)N[N+](=O)[O-] [L-NAME (hydrochloride)]
[2]
  scaled lipid accumulation score: ≤ 0

## COC(=O)[C@@H](N)CCCNC(=N)N[N+](=O)[O-] [L-NAME hydrochloride]
[1]
  scaled lipid accumulation score: ≤ 0

## COC(=O)[C@@H](N)CCCNC(=N)N[N+](=O)[O-]
Library stock concentration: 21.4 mM
  scaled lipid accumulation score: ≤ -0.012

## COC(=O)[C@@H](N)CCCNC(=N)N[N+](=O)[O-] [NG-Nitro-L-arginine methyl ester hydrochloride]
[1]
  scaled lipid accumulation score: 0.047

## c1cc2ccsc2c(N2CCNCC2)n1 [7-Piperazin-1-yl-thieno[2,3-c] Pyridine (hydrochloride)]
[2]
  scaled lipid accumulation score: ≤ 0

## c1cc(N2CCNCC2)c2cnccc2c1 [8-piperazin-1-yl-Isoquinoline (hydrochloride)]
[2]
  scaled lipid accumulation score: 0.005

## NC(N)=Nc1ccc2[nH]c3c(c2c1)C[C@@]1(O)[C@H]2Cc4ccc(O)c5c4[C@@]1(CCN2CC1CC1)[C@H]3O5 [Guanidinyl-naltrindole di-trifluoroacetate]
[1]
  scaled lipid accumulation score: ≤ -0.07

## CS(=O)(=O)O.Oc1ccc2c3c1O[C@H]1c4oc5ccccc5c4C[C@@]4(O)C(C2)N(CC2CC2)CCC314 (stereo partly drawn) [Naltriben methanesulfonate]
[1]
  scaled lipid accumulation score: 1.11 (active)

## Oc1ccc2c3c1O[C@H]1[C@@H](O)CC[C@@]4(O)[C@@H](C2)N(CC2CCC2)CC[C@]314 [Nalbuphine]
[1]
  scaled lipid accumulation score: 0.075

## Oc1ccc2c3c1O[C@H]1c4oc5ccccc5c4C[C@@]4(O)[C@@H](C2)N(CC2CC2)CC[C@]314 [Naltriben mesylate]
Library stock concentration: 4.8 mM
  scaled lipid accumulation score: 0.403

## NC(N)=Nc1ccc2[nH]c3c(c2c1)C[C@@]1(O)[C@H]2Cc4ccc(O)c5c4[C@@]1(CCN2CC1CC1)[C@H]3O5 [GNTI dihydrochloride]
[1]
  scaled lipid accumulation score: ≤ -0.006

## CS(=O)(=O)O.Oc1ccc2c3c1O[C@H]1c4oc5ccccc5c4C[C@@]4(O)C(C2)N(CC2CC2)CC[C@]314 [Naltriben mesylate]
[1]
  scaled lipid accumulation score: 1.27 (active)

## Oc1ccc2c3c1O[C@H]1c4c(c5ccccc5n4Cc4ccccc4)C[C@@]4(O)C(C2)N(CC2CC2)CC[C@]314 [N-Benzylnaltrindole hydrochloride]
[1]
  scaled lipid accumulation score: 0.77

## Oc1ccc2c3c1O[C@H]1[C@@H](O)CC[C@@]4(O)[C@@H](C2)N(CC2CCC2)CC[C@]314 [Nalbuphine hydrochloride]
  scaled lipid accumulation score: ≤ 0
Library stock concentration: 5.1 mM
  scaled lipid accumulation score: 0.02
[1]
  scaled lipid accumulation score: ≤ 0

## NNCc1ccccc1 [Benzylhydrazine hydrochloride]
[1]
  scaled lipid accumulation score: 0.294

## C[C@@H]1NCCc2cc(O)c(O)cc21 [Salsolinol hydrobromide]
  scaled lipid accumulation score: ≤ 0

## C#CC(C)(O)CC (stereo not drawn)
[1]
  scaled lipid accumulation score: ≤ 0

## Cc1nnc2n1-c1ccc(Cl)cc1C(c1ccccc1)=NC2 [Alprazolam]
[1]
  scaled lipid accumulation score: ≤ 0

## Cc1ncc2n1-c1ccc(Cl)cc1C(c1ccccc1F)=NC2
[1]
  scaled lipid accumulation score: ≤ 0

## CCCCC/C=C\C=C\[C@H](CCCCCCCC(=O)O)OO
[3]
  scaled lipid accumulation score: ≤ -0.021

## C=C1[C@@H](O)[C@@H]2O[C@]3(CC[C@H](/C=C/[C@@H](C)[C@@H]4CC(C)=C[C@@]5(O[C@H](C[C@@](C)(O)C(=O)O)CC[C@H]5O)O4)O3)CC[C@H]2O[C@@H]1[C@@H](O)C[C@H](C)[C@H]1O[C@@]2(CCCCO2)CC[C@H]1C [Okadaic acid]
Library stock concentration: 600 uM
  scaled lipid accumulation score: 0.393

## COC1=CC(=O)O[C@@H](/C=C/c2ccccc2)C1 [Kawain]
  scaled lipid accumulation score: 0.119

## COC1=CC(=O)O[C@@H](/C=C/c2ccccc2)C1 (racemic) [Kavain (+/-)]
Library stock concentration: 21.7 mM
  scaled lipid accumulation score: 0.117
